Source: paper PMC4336329 (PLoS ONE, 2015)
Among all 310,000 compounds or so, about 2,200 (0.71%) showed an effect of 50% or more. The effect is printed as a negative number. The entries come from a sample that favours strong results as a whole.

target: human ether-à-go-go-related gene (hERG) potassium channel (human, UniProt Q12809); assay: primary screen, population patch clamp on CHO cells stably expressing hERG; higher = less effect of the substance
Sequence (Q12809 whole entry, looked up): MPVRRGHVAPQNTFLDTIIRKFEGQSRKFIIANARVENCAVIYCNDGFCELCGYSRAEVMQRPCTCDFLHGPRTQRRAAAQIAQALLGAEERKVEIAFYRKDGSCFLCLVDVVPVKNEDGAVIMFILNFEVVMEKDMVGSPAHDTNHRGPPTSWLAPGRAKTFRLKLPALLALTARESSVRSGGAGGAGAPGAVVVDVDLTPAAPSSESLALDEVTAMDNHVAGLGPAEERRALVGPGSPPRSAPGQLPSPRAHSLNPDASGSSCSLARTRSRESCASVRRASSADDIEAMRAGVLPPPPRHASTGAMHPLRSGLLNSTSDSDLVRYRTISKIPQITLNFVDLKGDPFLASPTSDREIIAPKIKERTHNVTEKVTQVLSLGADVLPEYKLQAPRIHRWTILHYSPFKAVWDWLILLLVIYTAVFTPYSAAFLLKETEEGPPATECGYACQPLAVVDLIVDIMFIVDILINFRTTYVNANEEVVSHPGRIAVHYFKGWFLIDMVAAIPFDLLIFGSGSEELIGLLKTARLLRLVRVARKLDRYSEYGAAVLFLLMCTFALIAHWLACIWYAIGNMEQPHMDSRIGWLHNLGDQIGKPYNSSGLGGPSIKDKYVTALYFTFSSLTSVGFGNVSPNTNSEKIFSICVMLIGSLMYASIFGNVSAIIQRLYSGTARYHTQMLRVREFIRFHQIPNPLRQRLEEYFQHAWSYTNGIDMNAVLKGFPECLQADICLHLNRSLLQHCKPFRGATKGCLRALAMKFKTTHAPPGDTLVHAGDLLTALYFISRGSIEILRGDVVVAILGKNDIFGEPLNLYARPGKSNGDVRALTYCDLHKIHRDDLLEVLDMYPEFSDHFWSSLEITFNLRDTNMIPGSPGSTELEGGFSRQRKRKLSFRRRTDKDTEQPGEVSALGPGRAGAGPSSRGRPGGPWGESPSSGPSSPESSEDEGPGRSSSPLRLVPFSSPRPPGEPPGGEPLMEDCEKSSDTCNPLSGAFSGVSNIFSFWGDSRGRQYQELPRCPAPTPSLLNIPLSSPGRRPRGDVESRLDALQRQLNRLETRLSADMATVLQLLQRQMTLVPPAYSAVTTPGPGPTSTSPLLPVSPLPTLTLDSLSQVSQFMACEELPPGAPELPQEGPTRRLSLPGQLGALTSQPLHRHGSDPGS

In order of rising “hERG current change (%, negative = inhibition) at 1uM” value:
1. CCn1cc(C(=O)NCCCN2CC(C)CC(C)C2)c(=O)c2cc(S(=O)(=O)N(C)C3CCCCC3)ccc21 (stereo not drawn)  -91.4%
2. Cc1ccc(OCC(=O)N2CCCC(N3CCN(c4ccc(F)cc4)CC3)C2)cc1 (stereo not drawn)  -90.2%
3. CCN(CC)CCNCC(O)(c1ccc(Cl)cc1)c1ccc(Cl)cc1  -84.4%
4. OCC1(CCOc2ccccc2)CCN(Cc2cccn2-c2ncccn2)CC1  -82.4%
5. CCn1cc(C(=O)NCCCN2CCCC(C)C2)c(=O)c2cc(S(=O)(=O)N(C)C3CCCCC3)ccc21 (stereo not drawn)  -82%
6. CCOC(=O)C1(CCOc2ccccc2)CCN(Cc2cccn2-c2ncccn2)CC1  -81.6%
7. O=C(C1CCN(C2CCN(Cc3ccc4cc(F)ccc4n3)CC2)CC1)N1CCCC1  -78.3%
8. CCC1CCCCN1CCCNC(=O)c1cn(CC)c2ccc(S(=O)(=O)N(C)C3CCCCC3)cc2c1=O (stereo not drawn)  -75.5%
9. CCn1cc(C(=O)NCCCN2CCC(C)CC2)c(=O)c2cc(S(=O)(=O)N(C)C3CCCCC3)ccc21  -74%
10. CCCCN(CC)CCCNC(=O)c1cn(CC)c2ccc(S(=O)(=O)N3CCc4ccccc4C3)cc2c1=O  -71.9%
11. CCn1cc(C(=O)NCCCN2CCCC(C)C2)c(=O)c2cc(S(=O)(=O)N3CCc4ccccc4C3)ccc21 (stereo not drawn)  -64.2%
12. CSc1nc(NCc2ccccc2)c2c3c(sc2n1)CN(C)CC3  -64.2%
13. O=c1c2ccccc2nc2n1CC/C2=C\N1CCN(c2ccc([N+](=O)[O-])cc2)CC1  -62.1%
14. CCN(CC(=O)NCc1cccs1)C(=O)c1ccc(-c2cccc(C(F)(F)F)c2)o1  -57.4%
15. O=C(CSc1ccccc1)N1CCCC(N2CCN(c3ccc(F)cc3)CC2)C1 (stereo not drawn)  -56%
16. CCCN(CCC)CCCNC(=O)c1cn(CC)c2ccc(S(=O)(=O)N3CCc4ccccc4C3)cc2c1=O  -47.9%
17. CSc1nc(NCc2ccco2)c2c3c(sc2n1)CN(C)CC3  -38.8%
18. CCc1ccc(CN2CCC(N3CCC(C(=O)N4CCCC4)CC3)CC2)o1  -28.3%
19. CCn1cc(C(=O)NCCCN2CCCCCC2)c(=O)c2cc(S(=O)(=O)N3CCc4ccccc4C3)ccc21  -24.5%
20. OCC1(CCc2ccccc2)CCN(Cc2cccn2-c2cccnc2)CC1  -23.3%
21. COc1ccc(COCC(O)CN2CCC(CN3C(=O)c4cccc5cccc(c45)C3=O)CC2)cc1OC.Cl (stereo not drawn)  -20.2%
22. O=C(COc1ccccc1Cl)N1CCCC(N2CCN(c3ccc(F)cc3)CC2)C1 (stereo not drawn)  -19.5%
23. CCn1cc(C(=O)NCCCN2CC(C)CC(C)C2)c(=O)c2cc(S(=O)(=O)N(C)C)ccc21 (stereo not drawn)  -17.3%
24. CC1CCCN(CCCNC(=O)c2cn(C)c3ccc(S(=O)(=O)N(C)C4CCCCC4)cc3c2=O)C1 (stereo not drawn)  -13.2%
25. CSc1nc(NCC(C)C)c2c3c(sc2n1)CN(C)CC3  -9.92%
26. CCCNC(=O)c1cc(S(=O)(=O)N2CCCCC2)ccc1N1CCOCC1  -9.91%
27. CCN(CC(=O)NCc1cccs1)C(=O)c1ccc(-c2ccccc2F)o1  -7.69%
28. CCN(CC(=O)NCc1cccs1)C(=O)COc1cccc(C(F)(F)F)c1  -7.5%
29. CCn1cc(C(=O)NCCCN(CC(C)C)CC(C)C)c(=O)c2cc(S(=O)(=O)N(C)C3CCCCC3)ccc21  -6.68%
30. CCCCNc1nc2ccccc2n1CC(=O)N1CCc2ccccc2C1  -6.59%
31. CCN(CC)CCCNC(=O)c1cn(CC)c2ccc(S(=O)(=O)N(C)C3CCCCC3)cc2c1=O  -5.96%
32. CCCCNCC(O)(c1ccc(Cl)cc1)c1ccc(Cl)cc1  -5.39%
33. CCOC(=O)C1(CCOc2ccccc2)CCN(Cc2nccn2CC)CC1  -5.37%
34. O=[N+]([O-])c1ccc(CS(=O)(=O)N2CCN(c3ccccc3)CC2)cc1  -3.45%
35. CCn1cc(C(=O)NCCCOC)c(=O)c2cc(S(=O)(=O)N(C)C3CCCCC3)ccc21  -2.67%
36. CCC1CCCCN1CCCNC(=O)c1cn(C)c2ccc(S(=O)(=O)N(C)C3CCCCC3)cc2c1=O (stereo not drawn)  -2.04%
37. O=C(CCc1ccccc1)Nc1cc2c3c(c1)CCC(=O)N3CCC2  -1.85%
38. O=C(CSc1ccc(Cl)cc1)Nc1nnc(-c2ccco2)o1  -1.41%
39. O=C(CC1CC2CCC1C2)NCCc1ccc(Cl)cc1 (stereo not drawn)  -0.305%
40. COc1ccc2cc(C3(C)NC(=O)N(CC(=O)Nc4c(C)n(C)n(-c5ccccc5)c4=O)C3=O)ccc2c1 (stereo not drawn)  0.395%
41. CSCC(=O)N1CCCC(N2CCN(c3ccc(F)cc3)CC2)C1 (stereo not drawn)  0.918%
42. CCN(CC)CCCNC(=O)c1cn(CC)c2ccc(S(=O)(=O)N3CCc4ccccc4C3)cc2c1=O  1.94%
43. O=C(CSc1ccccc1)N1CCCC(N2CCN(c3ccccc3)CC2)C1 (stereo not drawn)  2.18%
44. COC(=O)C1=C(C)N(CCCCCC(=O)O)C(=O)NC1c1ccccc1 (stereo not drawn)  2.67%
45. CN(C)C1(CNC(=O)Nc2ccc(Cl)c(Cl)c2)CCCCC1  3.77%
46. Cn1cccc1/C=N/N1CCN(Cc2ccc(Cl)cc2)CC1  3.9%
47. CC(C)(C)NC(=O)C1Cc2ccccc2CN1S(=O)(=O)c1ccc(F)cc1 (stereo not drawn)  3.91%
48. COc1ccccc1OCC(=O)N1CCCC(N2CCN(c3ccc(F)cc3)CC2)C1 (stereo not drawn)  4.57%
49. CC(C)c1ccc2c(c1)c(SC(C)(C)C)c(CC(C)(C)C(=O)O)n2Cc1ccc(Cl)cc1  5.14%
50. COc1ccc(/C=C/c2c([N+](=O)[O-])c(=O)n(C)c(=O)n2C)cc1OC  5.36%
51. Cl.O.O=c1c2ccccc2nc2n1CC/C2=C/N1CCN(c2cccc(C(F)(F)F)c2)CC1  5.54%
52. O=C(NCCN1C(=O)C2C3C=CC(C3)C2C1=O)Nc1ccccn1 (stereo not drawn)  5.7%
53. COC(=O)C1=C(C)N(C)C(C)=C(C(=O)OC)C1c1ccc(F)c(Br)c1  6.36%
54. CCn1cc(C(=O)NCCCN2CCCC2)c(=O)c2cc(S(=O)(=O)N3CCc4ccccc4C3)ccc21  6.45%
55. Cc1ccc(S(=O)(=O)NCC2COc3ccccc3O2)cc1 (stereo not drawn)  6.71%
56. COCCNC(=O)C(OC(=O)c1cc2oc(C)cc2n1C)C(C)C (stereo not drawn)  7.23%
57. Oc1ccc(/C=N/Nc2ccc(C(F)(F)F)cn2)cc1  7.84%
58. CC1CCC(NC(=O)CN2CCCN(Cc3ccc(F)cc3Cl)C2=O)CC1 (stereo not drawn)  8.34%
59. Cc1ccccc1NC(=S)N1CCCN(Cc2ccc(F)cc2)C1  8.61%
60. CCOC(=O)C1(CCOc2ccccc2)CCN(Cc2cccn2-c2cccnc2)CC1  9.53%
61. O=C(NCc1ccco1)C(=O)NCC1OCCCN1S(=O)(=O)c1ccc(F)cc1 (stereo not drawn)  10%
62. CC1CCCC(C)N1c1nnc(N)s1 (stereo not drawn)  10.6%
63. CCc1ccc(NC(=O)CSCc2nc(N)nc(Nc3ccccc3CC)n2)cc1  10.9%
64. Cc1nc2ccccc2c(=O)n1-c1ccc([N+](=O)[O-])cc1  11.2%
65. O=C(O)c1ccc(CNCc2ccc(Cl)cc2)cc1  11.3%
66. CCOCCCNC(=O)c1cn(CC)c2ccc(S(=O)(=O)N(C)C3CCCCC3)cc2c1=O  11.3%
67. COc1cn(-c2ccccc2)nc1C(=O)Nc1ccc(C)cc1Cl  11.4%
68. Cc1ccc2c(c1)C1CN(C)CCC1N2C(=O)c1ccccc1NS(=O)(=O)c1ccc(F)cc1 (stereo not drawn)  11.8%
69. Cc1cc([N+](=O)[O-])nn1CC(=O)NNC(=S)Nc1ccc([N+](=O)[O-])cc1  11.8%
70. COc1ccc(-c2nsc(SCC(=O)Nc3cc(C)on3)n2)cc1  11.9%
71. CCS(=O)(=O)N1CCN(S(=O)(=O)c2ccc3ccccc3c2)CC1  13%
72. CC(C)(C)NCC(O)(c1ccc(Cl)cc1)c1ccc(Cl)cc1  13%
73. CCn1ccnc1CN1CCC(CO)(CCOc2ccccc2)CC1  13.1%
74. CC(=O)Nc1cc(C(C)(C)C)c(O)c(C(C)(C)C)c1  13.4%
75. COc1cc(/C=c2\sc3n(c2=O)CCCN=3)ccc1O  13.5%
76. N#Cc1nc(-c2ccc(F)cc2)oc1NCc1cccc2c1OCO2  13.6%
77. COc1cccc(CNC(=O)Cc2nc3nc(C)cc(C)n3n2)c1  14.5%
78. COc1ccc(-c2cc(C)no2)cc1S(=O)(=O)Nc1cccc(C)c1  15.5%
79. CCn1cc(C(=O)NCCCN2CCCC(C)C2)c(=O)c2cc(S(=O)(=O)N3CCOCC3)ccc21 (stereo not drawn)  16.1%
80. COC(=O)c1cc(Br)c(=O)n(Cc2ccc(OC)c(OC)c2)c1  16.7%
81. O=C(c1cc(F)ccc1F)N1CCC(N2CCC(C(=O)N3CCCC3)CC2)CC1  16.9%
82. O=C(Cc1c(F)cccc1Cl)OCN1C(=O)c2ccccc2C1=O  17.4%
83. COc1cc(C2C(C#N)=C(N)Oc3cc(C)oc(=O)c32)cc(OC)c1OC (stereo not drawn)  20.5%
84. COc1ccccc1N(C)S(=O)(=O)c1ccc(Cl)c(C(=O)NC2=NCCS2)c1  21.6%
